Reference: ChEMBL document CHEMBL4513216, “Probing the Open Global Health Chemical Diversity Library for Multistage-Active Starting Points for Next-Generation Antimalarials” (ACS Infect Dis, 2020)
Screen size: about 69,000 compounds; about 8,600 (12%) showed an effect of 50% or more. For the sample, strong results were picked, then their nearest neighbours and some compounds at random.

System: Plasmodium berghei
Assay: Screen against P. berghei liver stage (PbLuc), transformed with Luciferase, at 10uM
Format: functional, HepG2
Conditions: tested at 10 uM

| Compound | INHIBITION [%] |
| --- | --- |
| COCCNc1cccc(C2CCCN2)n1 (configuration not stated) | -31 |
| CSc1ccccc1CN1CCn2nc(CNC(=O)N(C)C)cc2C1 | 4.97 |
| COc1c(C)cnc(CN2CCCC(Cn3nc(C)nc3C)C2)c1C (configuration not stated) | -1.14 |
| COc1cc(NCc2ccccc2-n2cncn2)nc(N)n1 | -2.43 |
| C[C@@H]1CN(C(=O)CCN2CCCC2)CC[C@@]1(O)C1CCC1 | 27.9 |
| c1cncc(CN2CCC(c3ccnc4nccn34)C2)c1 (configuration not stated) | 19.99 |
| Cc1cc(N(C)C)nc(C2COCCN2Cc2cscn2)n1 (configuration not stated) | 45.9 |
| c1ccc(-n2cc(CNCC3CCCN3c3cccnn3)nn2)cc1 (configuration not stated) | 18.2 |
| O=C(NCCn1ccnc1-c1cc2n(n1)CCNC2)c1ccncc1 | 62.4 |
| CC(C)c1nccc(N2CCN(CC(=O)N3CCOCC3)CC2)n1 | -0.96 |
| Cc1cnn(CC2CCCN2C(=O)c2cccc(-n3ccc(C)n3)c2)c1 (configuration not stated) | -17 |
| COc1ccc(C(C)N2CCC(C(=O)N(C)C)CC2)cc1Cl (configuration not stated) | 24.8 |
| Cc1noc(C)c1CN1C[C@H](OCC2CC2)[C@H]2OCCC[C@H]21 | -1.64 |
| C[C@@H]1CN(C(=O)CCCN2CCOCC2)C[C@@]1(O)C1CC1 | 37.7 |
| CN1CCO[C@@H]2CN(C(=O)COc3cccc(Cl)c3)C[C@@H]2C1 | 34.9 |
| CC(C)Oc1cccc(F)c1C(C(=O)O)N1CCCN(C)CC1 (configuration not stated) | 28.2 |
| CC(=O)NC[C@]1(O)CCN(C(=O)c2ccc3c(c2)OCO3)C[C@H]1O | 59 |
| CN(C)c1ccc(CN2CCC(C(O)Cc3ccccc3)CC2)cn1 (configuration not stated) | -42.8 |
| CC(=O)Nc1ccc(Cl)c(C(=O)N(C)C(C)c2nccs2)c1 (configuration not stated) | 61 |
| COc1ccc2oc(C(C)NC(=O)NCC(C)(C)C(N)=O)c(C)c2c1 (configuration not stated) | 42.3 |
| COC[C@H]1CCC[C@]12CN(C(=O)NCc1ccccc1)CCO2 | -1.58 |
| O=C(NCC1(Sc2ccccc2)CC1)c1cc[nH]n1 | 5.15 |
| Cn1cc(CN2C[C@@H]3COC[C@]3(C(=O)NCc3ccccn3)C2)cn1 | 13.7 |

| Compound | INHIBITION [%] |
| --- | --- |
| CCOC(=O)c1nc(COc2c(C)occc2=O)no1 | 41.7 |
| Cc1nc(CN2C[C@@H]3CN(C(=O)c4ccoc4C)C[C@@H]3C2=O)cs1 | 64.9 |
| COc1ccc2[nH]c3c(c2c1)CN(c1cc(NCCO)nc(N)n1)CC3 | 54.8 |
| Cc1ccc(C(=O)N(C)Cc2cc(Br)cs2)c(=O)[nH]1 | 15 |
| COCCCN1CC2(CCN(C(=O)c3ccc(=O)n(C)c3)CC2)CC1=O | -14.7 |
| Nc1nccc(N2CCC(Cc3ccccc3Cl)(C(=O)O)CC2)n1 | 23.5 |
| CNC(=O)c1ccc(-c2ccc(CNS(=O)(=O)N(C)C)cc2)nc1C | 8.12 |
| CC(C)(C)C(=O)N[C@H]1CC[C@H](Nc2nccc(-c3ccncc3)n2)C1 | 18.7 |
| CN(C)Cc1ccnc(C2CCCN2Cc2cc[nH]n2)n1 (configuration not stated) | 29.6 |
| CCc1cc(NCc2ccccc2CN2CCCC2)n2ncnc2n1 | 11.1 |
| OCCNc1nccc(-c2c[nH]nc2-c2ccncc2)n1 | 41.2 |
| CCC(C)NC(=O)Cn1c(Nc2cc(C)cc(C)c2)nc(C)cc1=O (configuration not stated) | 55.4 |
| CC(C)OCCCNC(=O)CN(c1ccc(F)c(F)c1)S(C)(=O)=O | 62.3 |
| Cc1nc(C)n(C2CCCN(C(=O)CCn3cncn3)C2)n1 (configuration not stated) | 14.9 |
| Cc1nc(CN(C)C2CCCN(c3cccnn3)C2)no1 (configuration not stated) | -31.9 |
| Cc1ncsc1CCC(=O)NCc1csc(N2CCCC2)n1 | -20.8 |
| CCNc1ncc(C(=O)NC2CCc3ccccc3C2)cn1 (configuration not stated) | 80.9 |
| O=C(NCc1ccccn1)NCc1ccc(Cl)s1 | 17.5 |
| CN(C)c1ccc(NC(=O)NCc2cccnc2N(C)C)cn1 | 17.5 |
| CN(C)Cc1ccccc1CN(C)C(=O)c1ccoc1 | 11.1 |
| COCCC(=O)N1CCc2nc(N3CCOCC3)nc(NC(C)C)c2C1 | 76.5 |
| CC(C)N1CCCC2(CCN(C(=O)COCC(F)(F)C(F)F)C2)C1=O (configuration not stated) | 50.2 |
| CN(C)CC(=O)N1Cc2cc(-c3cc[nH]n3)ccc2C1c1cnco1 (configuration not stated) | -19.8 |

| Compound | INHIBITION [%] |
| --- | --- |
| COCC1CC2(CCN(Cc3nccs3)CC2)CN1Cc1ccccn1 (configuration not stated) | 71.1 |
| COCC(=O)NCc1cc(=O)n2c(n1)CN(Cc1nccs1)CCC2 | 44.8 |
| CN(C)CC1CN(Cc2ccc(F)cc2)Cc2nccn2C1 (configuration not stated) | 24.1 |
| O=C(c1ccnnc1)N1CC[C@H]2C[C@H](c3ccncn3)O[C@@H]2C1 | 25.2 |
| O=C(C1CCCC1)N1CCC2(CC1)COCCN2CC1CC1 | 39.1 |
| COCCN(C)C(=O)c1ccccc1-n1cccn1 | 63.8 |
| CCN1C(=O)C2(CCOCC2)c2cc(NC(=O)COC)ccc21 | -19.8 |
| COc1cccc(N2CCN(CCC(=O)NC3CCCC3)CC2)c1 | 24.5 |
| CCc1cc(N[C@H]2CCC[C@H]2CO)n2nc(C)c(C)c2n1 | 16.3 |
| CN(C)c1ncccc1CNS(=O)(=O)c1cc(F)cc(F)c1 | -10.1 |
| O=C(NC1CCC(N2C(=O)CCC2=O)CC1)c1c[nH]c2ccccc12 (configuration not stated) | 76.7 |
| COCC(=O)N1CCCC2(CCN(CCN3CCCC3)CC2)C1 | -12.1 |
| CN1CCCC(c2cccc(CCC(N)=O)n2)C1 (configuration not stated) | -4.51 |
| CCCN1CCCC2(CCN(S(=O)(=O)c3cc(C)nn3CC)C2)C1=O (configuration not stated) | 21.2 |
| O=C(C1CCC2(CCN(c3nncs3)CC2)C1)N1CCCC1 (configuration not stated) | -16.9 |
| O=C(c1ccnc(CC2COc3ccccc3C2)c1)N1CCCC1 (configuration not stated) | 31.5 |
| COCC(=O)NC[C@]12COC[C@H]1CN(c1ncc(F)cn1)C2 | -22.1 |
| Cc1ccc(CN2Cc3ccccc3OC3(CCC(CO)CC3)C2)s1 (configuration not stated) | 67.9 |
| CCn1ncc2c1CCCC2NCc1cccc2c1OCO2 (configuration not stated) | 33.8 |
| COc1cc(N2CCC3(CCCN(C(=O)c4cnccn4)C3)C2)ncn1 (configuration not stated) | 10.6 |
| Cc1cc(C)c(CNc2nc3ccccc3cc2CO)c(=O)[nH]1 | 55.8 |
